# According to paper PMC7862700, “An all-to-all approach to the identification of sequence-specific readers for epigenetic DNA modifications on cytosine”:
# Assays:
# Assay in all cases: DAPPL (digital affinity profiling via proximity ligation, sequencing); 10 mM Tris-HCl pH 7.5, 50 mM NaCl, 1 mM DTT, 4% glycerol, room temperature, 30 min; GST-TFs on glutathione beads, 16-mer random dsDNA library, 0.1% formaldehyde crosslink after washing; high values mean tight binding
# FEV = target: T1, FEV (Homo sapiens, UniProt Q99581 1-238); conditions: protein: recombinant; tags: N-terminal GST; dsDNA, one strand shown
# T1 sequence: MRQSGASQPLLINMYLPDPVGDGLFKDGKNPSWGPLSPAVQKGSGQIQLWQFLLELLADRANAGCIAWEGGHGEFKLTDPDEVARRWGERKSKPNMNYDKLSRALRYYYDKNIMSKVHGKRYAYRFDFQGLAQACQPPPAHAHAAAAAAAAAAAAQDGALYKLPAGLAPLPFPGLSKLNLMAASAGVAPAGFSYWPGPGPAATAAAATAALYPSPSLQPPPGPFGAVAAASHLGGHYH
# How it was run: (§1)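 Human transcription factors fused to GST were expressed in yeast, captured on glutathione beads, given DNA barcodes and pooled with a GST-only negative control. Pools were incubated with 200 nmole of a 16-mer random double-stranded DNA library in Tris/NaCl/DTT/glycerol buffer at room temperature for 30 min. They were then washed, crosslinked with 0.1% formaldehyde, proximity-ligated (BsaI/T4 ligase, 1 h, 37 °C), PCR-amplified and sequenced on an Illumina NextSeq500. Binding signal is each 6-mer's read frequency for a factor divided by its frequency for the GST control.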
# ETV5 = ETV5 (Homo sapiens, UniProt P41161 1-510); conditions: protein: recombinant; tags: N-terminal GST; dsDNA, one strand shown
# How it was run: as §1
# HSF1 = HSF1 (Homo sapiens, UniProt Q00613 1-529); conditions: protein: recombinant; tags: N-terminal GST; chain copies: 3; dsDNA, one strand shown
# How it was run: as §1
# SPIC = target: T2, SPIC (Homo sapiens, UniProt Q8N5J4 1-248); conditions: protein: recombinant; tags: N-terminal GST; dsDNA, one strand shown
# T2 sequence: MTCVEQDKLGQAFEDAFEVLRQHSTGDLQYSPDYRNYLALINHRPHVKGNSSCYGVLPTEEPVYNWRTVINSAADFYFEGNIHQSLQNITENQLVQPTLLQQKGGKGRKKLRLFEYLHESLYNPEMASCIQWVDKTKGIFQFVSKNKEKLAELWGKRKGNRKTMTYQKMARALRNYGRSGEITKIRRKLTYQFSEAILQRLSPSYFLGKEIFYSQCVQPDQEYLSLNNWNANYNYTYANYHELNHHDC
# How it was run: as §1
# ELF4 = ELF4 (Homo sapiens, UniProt Q99607 1-663); conditions: protein: recombinant; tags: N-terminal GST; dsDNA, one strand shown
# How it was run: as §1
# ELK4 = target: T3, ELK4 (Homo sapiens, UniProt P28324-2 1-405); conditions: protein: recombinant; tags: N-terminal GST; dsDNA, one strand shown
# T3 sequence: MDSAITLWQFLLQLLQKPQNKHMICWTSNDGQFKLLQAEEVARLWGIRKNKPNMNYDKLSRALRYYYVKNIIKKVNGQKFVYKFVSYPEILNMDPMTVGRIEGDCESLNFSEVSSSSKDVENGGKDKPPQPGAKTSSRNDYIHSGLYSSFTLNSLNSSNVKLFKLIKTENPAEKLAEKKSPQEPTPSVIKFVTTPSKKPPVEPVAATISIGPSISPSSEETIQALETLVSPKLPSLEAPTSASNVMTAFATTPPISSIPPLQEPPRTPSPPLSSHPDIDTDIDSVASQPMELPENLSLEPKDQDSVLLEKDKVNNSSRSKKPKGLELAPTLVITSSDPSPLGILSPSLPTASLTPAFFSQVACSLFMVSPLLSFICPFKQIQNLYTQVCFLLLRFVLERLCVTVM
# How it was run: as §1
# ETV2 = target: T4, ETV2 (Homo sapiens, UniProt O00321 1-342); conditions: protein: recombinant; tags: N-terminal GST; dsDNA, one strand shown
# T4 sequence: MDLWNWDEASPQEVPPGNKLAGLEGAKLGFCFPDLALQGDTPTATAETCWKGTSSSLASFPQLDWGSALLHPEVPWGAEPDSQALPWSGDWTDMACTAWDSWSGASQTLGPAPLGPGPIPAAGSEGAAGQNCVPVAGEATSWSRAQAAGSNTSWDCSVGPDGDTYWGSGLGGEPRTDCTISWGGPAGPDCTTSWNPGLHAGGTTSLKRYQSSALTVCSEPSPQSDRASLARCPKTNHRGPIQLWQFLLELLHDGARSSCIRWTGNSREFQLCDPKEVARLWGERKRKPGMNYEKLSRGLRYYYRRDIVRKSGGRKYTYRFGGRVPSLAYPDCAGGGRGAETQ
# How it was run: as §1
# ELF3 = target: T5, ELF3 (Homo sapiens, UniProt P78545 1-371); conditions: protein: recombinant; tags: N-terminal GST; dsDNA, one strand shown
# T5 sequence: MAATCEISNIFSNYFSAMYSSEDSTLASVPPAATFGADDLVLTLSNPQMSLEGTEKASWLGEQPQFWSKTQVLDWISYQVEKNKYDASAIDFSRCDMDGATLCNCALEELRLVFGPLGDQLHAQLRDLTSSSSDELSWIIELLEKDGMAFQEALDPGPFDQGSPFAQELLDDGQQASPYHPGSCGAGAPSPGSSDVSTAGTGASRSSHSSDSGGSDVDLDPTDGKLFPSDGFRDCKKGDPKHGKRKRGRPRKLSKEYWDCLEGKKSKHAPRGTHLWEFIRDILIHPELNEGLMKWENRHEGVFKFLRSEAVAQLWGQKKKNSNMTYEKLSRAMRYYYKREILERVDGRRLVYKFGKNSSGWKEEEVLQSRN
# How it was run: as §1
# CRX = CRX (Homo sapiens, UniProt O43186 1-299); conditions: protein: recombinant; tags: N-terminal GST; dsDNA, one strand shown
# How it was run: as §1
# ETV1 = ETV1 (Homo sapiens, UniProt P50549 1-477); conditions: protein: recombinant; tags: N-terminal GST; dsDNA, one strand shown
# How it was run: as §1
# ERF = target: T6, ERF (Homo sapiens, UniProt P50548 1-548); conditions: protein: recombinant; tags: N-terminal GST; dsDNA, one strand shown
# T6 sequence: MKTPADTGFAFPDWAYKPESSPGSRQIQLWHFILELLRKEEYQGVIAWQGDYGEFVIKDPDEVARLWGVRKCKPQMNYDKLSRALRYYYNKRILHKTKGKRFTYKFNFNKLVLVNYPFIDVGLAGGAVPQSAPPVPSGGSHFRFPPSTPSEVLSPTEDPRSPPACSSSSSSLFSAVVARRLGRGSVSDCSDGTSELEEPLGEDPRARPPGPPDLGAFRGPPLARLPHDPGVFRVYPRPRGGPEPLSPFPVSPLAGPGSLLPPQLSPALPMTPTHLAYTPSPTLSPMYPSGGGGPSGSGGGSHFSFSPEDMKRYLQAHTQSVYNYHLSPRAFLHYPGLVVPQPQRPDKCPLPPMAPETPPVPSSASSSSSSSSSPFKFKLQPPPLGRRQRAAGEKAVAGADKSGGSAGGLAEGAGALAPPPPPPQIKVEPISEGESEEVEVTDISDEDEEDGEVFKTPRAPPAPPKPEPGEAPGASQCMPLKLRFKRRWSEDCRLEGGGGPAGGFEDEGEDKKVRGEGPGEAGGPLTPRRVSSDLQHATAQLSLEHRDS
# How it was run: as §1
# ETV3L = target: T7, ETV3L (Homo sapiens, UniProt Q6ZN32 1-361); conditions: protein: recombinant; tags: N-terminal GST; dsDNA, one strand shown
# T7 sequence: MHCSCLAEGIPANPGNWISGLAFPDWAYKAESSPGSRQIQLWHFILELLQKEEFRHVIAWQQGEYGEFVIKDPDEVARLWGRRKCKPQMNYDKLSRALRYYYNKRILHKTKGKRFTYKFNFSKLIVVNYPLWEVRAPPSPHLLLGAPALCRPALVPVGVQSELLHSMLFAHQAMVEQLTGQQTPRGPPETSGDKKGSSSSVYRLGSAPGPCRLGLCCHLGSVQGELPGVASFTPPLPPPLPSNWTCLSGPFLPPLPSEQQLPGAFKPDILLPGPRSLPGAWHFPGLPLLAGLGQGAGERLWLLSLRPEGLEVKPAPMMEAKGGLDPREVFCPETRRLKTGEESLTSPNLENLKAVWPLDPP
# How it was run: as §1
# ETS2 = target: T8, ETS2 (Homo sapiens, UniProt P15036 1-469); conditions: protein: recombinant; tags: N-terminal GST; dsDNA, one strand shown
# T8 sequence: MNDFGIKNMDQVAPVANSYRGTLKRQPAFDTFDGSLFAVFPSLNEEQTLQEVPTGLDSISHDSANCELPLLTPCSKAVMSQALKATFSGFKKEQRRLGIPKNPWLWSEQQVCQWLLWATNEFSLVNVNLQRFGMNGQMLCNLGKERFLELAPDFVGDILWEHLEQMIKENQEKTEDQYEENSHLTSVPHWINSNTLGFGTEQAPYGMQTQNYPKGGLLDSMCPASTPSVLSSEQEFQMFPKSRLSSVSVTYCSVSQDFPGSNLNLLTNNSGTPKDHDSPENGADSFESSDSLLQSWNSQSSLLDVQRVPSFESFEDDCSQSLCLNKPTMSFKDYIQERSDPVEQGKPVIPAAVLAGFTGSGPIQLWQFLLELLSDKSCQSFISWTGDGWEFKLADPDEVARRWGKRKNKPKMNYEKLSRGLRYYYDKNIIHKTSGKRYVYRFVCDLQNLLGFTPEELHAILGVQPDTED
# How it was run: as §1
# SPDEF = target: T9, SPDEF (Homo sapiens, UniProt O95238 1-335); conditions: protein: recombinant; tags: N-terminal GST; dsDNA, one strand shown
# T9 sequence: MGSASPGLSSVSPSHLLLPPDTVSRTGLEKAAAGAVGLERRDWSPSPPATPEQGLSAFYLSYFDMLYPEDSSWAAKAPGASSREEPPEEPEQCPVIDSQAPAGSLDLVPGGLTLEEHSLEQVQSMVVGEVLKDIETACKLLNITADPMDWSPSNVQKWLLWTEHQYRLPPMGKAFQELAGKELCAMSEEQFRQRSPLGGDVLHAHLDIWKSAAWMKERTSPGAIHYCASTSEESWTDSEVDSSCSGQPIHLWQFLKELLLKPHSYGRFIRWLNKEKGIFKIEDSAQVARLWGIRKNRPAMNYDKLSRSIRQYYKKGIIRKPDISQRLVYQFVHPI
# How it was run: as §1
# ETV7 = target: T10, ETV7 (Homo sapiens, UniProt Q9Y603 1-341); conditions: protein: recombinant; tags: N-terminal GST; dsDNA, one strand shown
# T10 sequence: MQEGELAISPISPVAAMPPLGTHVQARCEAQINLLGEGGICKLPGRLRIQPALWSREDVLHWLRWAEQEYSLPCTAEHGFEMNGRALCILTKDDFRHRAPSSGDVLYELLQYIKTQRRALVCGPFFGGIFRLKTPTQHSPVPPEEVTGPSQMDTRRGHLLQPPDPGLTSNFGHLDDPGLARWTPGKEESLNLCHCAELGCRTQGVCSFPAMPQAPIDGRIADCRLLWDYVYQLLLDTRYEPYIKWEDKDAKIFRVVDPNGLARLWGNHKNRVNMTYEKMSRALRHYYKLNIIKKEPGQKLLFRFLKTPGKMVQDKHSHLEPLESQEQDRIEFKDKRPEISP
# How it was run: as §1
# ELF5 = target: T11, ELF5 (Homo sapiens, UniProt Q9UKW6-2 1-255); conditions: protein: recombinant; tags: N-terminal GST; dsDNA, one strand shown
# T11 sequence: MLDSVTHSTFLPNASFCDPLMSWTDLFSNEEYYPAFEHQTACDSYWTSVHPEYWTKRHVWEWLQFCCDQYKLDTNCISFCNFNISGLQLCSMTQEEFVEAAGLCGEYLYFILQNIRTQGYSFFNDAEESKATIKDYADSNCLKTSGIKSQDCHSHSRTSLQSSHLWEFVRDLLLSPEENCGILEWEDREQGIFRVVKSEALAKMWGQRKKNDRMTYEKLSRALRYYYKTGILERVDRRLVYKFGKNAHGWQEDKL
# How it was run: as §1
# ETV3 = target: T12, ETV3 (Homo sapiens, UniProt P41162-2 1-143); conditions: protein: recombinant; tags: N-terminal GST; dsDNA, one strand shown
# T12 sequence: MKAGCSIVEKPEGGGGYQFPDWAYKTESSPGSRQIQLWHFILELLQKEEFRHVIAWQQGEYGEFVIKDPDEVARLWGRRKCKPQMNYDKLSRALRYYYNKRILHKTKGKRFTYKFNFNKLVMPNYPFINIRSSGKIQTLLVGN
# How it was run: as §1
# ETV6 = ETV6 (Homo sapiens, UniProt P41212 1-452); conditions: protein: recombinant; tags: N-terminal GST; dsDNA, one strand shown
# How it was run: as §1
# Chain of ETV5 (P41161 whole entry): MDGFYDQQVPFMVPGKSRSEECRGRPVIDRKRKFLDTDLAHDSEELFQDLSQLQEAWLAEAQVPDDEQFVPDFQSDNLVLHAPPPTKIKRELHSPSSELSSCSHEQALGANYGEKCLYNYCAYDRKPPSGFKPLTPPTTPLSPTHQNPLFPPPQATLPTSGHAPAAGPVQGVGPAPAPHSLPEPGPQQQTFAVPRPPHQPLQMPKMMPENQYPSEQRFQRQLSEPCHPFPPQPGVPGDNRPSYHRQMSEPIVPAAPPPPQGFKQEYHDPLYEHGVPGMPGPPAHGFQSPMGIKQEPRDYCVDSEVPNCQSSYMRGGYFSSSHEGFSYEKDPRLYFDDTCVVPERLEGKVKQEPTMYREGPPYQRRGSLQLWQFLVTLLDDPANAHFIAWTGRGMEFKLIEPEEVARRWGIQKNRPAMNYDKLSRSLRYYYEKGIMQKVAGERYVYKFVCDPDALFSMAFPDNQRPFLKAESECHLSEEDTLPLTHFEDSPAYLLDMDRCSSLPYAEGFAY
# Chain of ETV6 (P41212 whole entry): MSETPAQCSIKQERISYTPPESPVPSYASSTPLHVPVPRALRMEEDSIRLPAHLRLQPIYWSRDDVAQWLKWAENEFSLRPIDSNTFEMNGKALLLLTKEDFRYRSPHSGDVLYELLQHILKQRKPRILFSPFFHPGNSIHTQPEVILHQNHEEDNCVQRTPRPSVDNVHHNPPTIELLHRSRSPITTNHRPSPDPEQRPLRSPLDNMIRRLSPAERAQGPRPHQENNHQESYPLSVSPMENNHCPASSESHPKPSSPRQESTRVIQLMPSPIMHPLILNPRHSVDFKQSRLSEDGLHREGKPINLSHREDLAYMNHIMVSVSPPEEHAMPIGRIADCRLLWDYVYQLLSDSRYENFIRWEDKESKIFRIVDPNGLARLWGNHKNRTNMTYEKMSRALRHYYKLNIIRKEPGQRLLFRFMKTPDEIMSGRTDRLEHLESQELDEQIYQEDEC
# Chain of CRX (O43186 whole entry): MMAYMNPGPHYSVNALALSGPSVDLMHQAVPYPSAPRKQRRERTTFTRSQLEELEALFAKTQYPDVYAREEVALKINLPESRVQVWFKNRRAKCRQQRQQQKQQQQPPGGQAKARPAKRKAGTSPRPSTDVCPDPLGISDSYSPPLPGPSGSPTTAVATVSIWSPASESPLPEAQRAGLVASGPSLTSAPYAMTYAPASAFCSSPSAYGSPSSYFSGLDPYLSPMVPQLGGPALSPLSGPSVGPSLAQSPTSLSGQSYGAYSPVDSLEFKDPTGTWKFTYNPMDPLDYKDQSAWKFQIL
# Chain of ETV1 (P50549 whole entry): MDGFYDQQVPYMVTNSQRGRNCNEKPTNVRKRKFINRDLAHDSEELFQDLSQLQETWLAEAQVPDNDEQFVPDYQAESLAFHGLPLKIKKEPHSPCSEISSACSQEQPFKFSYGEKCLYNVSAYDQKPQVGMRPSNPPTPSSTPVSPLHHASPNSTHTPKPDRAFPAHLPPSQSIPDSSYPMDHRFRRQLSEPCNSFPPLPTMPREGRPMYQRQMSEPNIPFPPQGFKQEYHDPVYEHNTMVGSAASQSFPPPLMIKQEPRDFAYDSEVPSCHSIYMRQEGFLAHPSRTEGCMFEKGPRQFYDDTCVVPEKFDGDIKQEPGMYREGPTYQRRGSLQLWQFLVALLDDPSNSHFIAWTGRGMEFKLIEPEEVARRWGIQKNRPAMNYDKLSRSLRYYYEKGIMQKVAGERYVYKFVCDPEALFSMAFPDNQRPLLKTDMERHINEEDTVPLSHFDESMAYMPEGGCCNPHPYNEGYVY
# Chain of ELF4 (Q99607 whole entry): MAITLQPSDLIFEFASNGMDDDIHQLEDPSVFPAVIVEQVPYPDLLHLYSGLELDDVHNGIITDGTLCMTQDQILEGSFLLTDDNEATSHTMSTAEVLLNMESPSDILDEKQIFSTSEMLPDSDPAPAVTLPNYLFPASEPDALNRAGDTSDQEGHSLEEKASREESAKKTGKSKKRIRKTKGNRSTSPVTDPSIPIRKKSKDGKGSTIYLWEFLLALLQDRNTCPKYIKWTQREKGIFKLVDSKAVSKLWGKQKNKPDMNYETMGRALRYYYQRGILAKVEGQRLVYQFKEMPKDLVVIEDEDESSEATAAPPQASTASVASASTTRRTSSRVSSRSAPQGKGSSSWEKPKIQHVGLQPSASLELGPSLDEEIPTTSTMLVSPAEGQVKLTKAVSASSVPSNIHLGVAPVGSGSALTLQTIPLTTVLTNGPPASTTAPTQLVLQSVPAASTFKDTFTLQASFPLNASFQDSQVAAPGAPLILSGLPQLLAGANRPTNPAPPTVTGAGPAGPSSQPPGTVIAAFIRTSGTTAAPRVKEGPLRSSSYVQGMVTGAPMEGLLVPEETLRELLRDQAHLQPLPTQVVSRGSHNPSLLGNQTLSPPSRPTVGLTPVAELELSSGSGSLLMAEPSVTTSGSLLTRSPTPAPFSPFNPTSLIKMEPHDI
# Chain of HSF1 (Q00613 whole entry): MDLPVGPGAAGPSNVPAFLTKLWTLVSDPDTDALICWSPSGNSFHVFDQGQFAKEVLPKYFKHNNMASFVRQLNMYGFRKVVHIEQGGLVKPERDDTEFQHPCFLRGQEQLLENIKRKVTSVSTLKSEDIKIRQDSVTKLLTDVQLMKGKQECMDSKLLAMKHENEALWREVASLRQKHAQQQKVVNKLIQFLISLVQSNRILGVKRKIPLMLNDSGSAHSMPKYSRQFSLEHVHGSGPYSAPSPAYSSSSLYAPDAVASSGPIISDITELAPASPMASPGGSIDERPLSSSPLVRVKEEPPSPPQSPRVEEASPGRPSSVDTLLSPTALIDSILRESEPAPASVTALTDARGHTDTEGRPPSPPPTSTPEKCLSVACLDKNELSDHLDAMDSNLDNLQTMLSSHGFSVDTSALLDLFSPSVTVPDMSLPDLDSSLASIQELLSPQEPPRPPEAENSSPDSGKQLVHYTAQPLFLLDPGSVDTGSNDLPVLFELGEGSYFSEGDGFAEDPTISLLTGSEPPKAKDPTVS
sequence,measurement,setting,value
ATTGTA,binding signal,FEV,"1.19 fold enrichment (6-mer frequency, TF over GST control)"
same,binding signal,ETV5,"1.19 fold enrichment (6-mer frequency, TF over GST control)"
same,binding signal,HSF1,"1.16 fold enrichment (6-mer frequency, TF over GST control)"
same,binding signal,SPIC,"1.18 fold enrichment (6-mer frequency, TF over GST control)"
same,binding signal,ELF4,"1.24 fold enrichment (6-mer frequency, TF over GST control)"
same,binding signal,ELK4,"1.21 fold enrichment (6-mer frequency, TF over GST control)"
same,binding signal,ETV2,"1.29 fold enrichment (6-mer frequency, TF over GST control)"
same,binding signal,ELF3,"1.17 fold enrichment (6-mer frequency, TF over GST control)"
same,binding signal,CRX,"1.28 fold enrichment (6-mer frequency, TF over GST control)"
same,binding signal,ETV1,"1.21 fold enrichment (6-mer frequency, TF over GST control)"
same,binding signal,ERF,"1.27 fold enrichment (6-mer frequency, TF over GST control)"
same,binding signal,ETV3L,"1.28 fold enrichment (6-mer frequency, TF over GST control)"
same,binding signal,ETS2,"1.17 fold enrichment (6-mer frequency, TF over GST control)"
same,binding signal,SPDEF,"1.18 fold enrichment (6-mer frequency, TF over GST control)"
same,binding signal,ETV7,"1.28 fold enrichment (6-mer frequency, TF over GST control)"
same,binding signal,ELF5,"1.21 fold enrichment (6-mer frequency, TF over GST control)"
same,binding signal,ETV3,"1.26 fold enrichment (6-mer frequency, TF over GST control)"
same,binding signal,ETV6,"1.27 fold enrichment (6-mer frequency, TF over GST control)"
